# Laboratory results: PubChem BioAssay (NCATS)
# Inconclusive results are not listed. Where a call stands in place of a potency, no number is given. Active and inactive are the calls of the source. Calls come from the whole dose curve; as a rule, active = well fitted curve in the direction sought with a large enough effect; inconclusive = small, poorly fitted or top-dose-only effect, or another doubt; inactive = no such curve, though single readings can be large; an effect the other way counts as inactive or inconclusive.
# Key:
# [1] = target: N-terminal Xaa-Pro-Lys N-methyltransferase 1 (Homo sapiens) (UniProt Q9BV86); experiment: qHTS Assay for Inhibitors of N-terminal methyltransferase 1 (NTMT1): LOPAC validation of the NTMT1 SAHH-coupled ThioGlo3 Assay (AID 1347143);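 note: SAH from peptide methylation measured as thiol fluorescence via SAHH coupling and ThioGlo3; nearly all actives have a fitted effect of over 70% in size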
# Summary of the method: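 Steps: dispense 125nM NTMT1; pin-transfer test compounds at several concentrations, with 1uM RCC1-6 peptide as control; incubate 1 min; start with reagent holding 100uM SAM, 10uM SAHH, 15uM ThioGlo3; read at 0 and 30 min.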
# [2] = test system: Zika virus NS2B-NS3 protease (unlinked); experiment: Optimization of GU AMC qHTS for Zika virus inhibitors: Unlinked NS2B-NS3 protease assay (AID 1347151); note: nearly all actives have a fitted effect of over 80% in size; note: potency is the fitted concentration of half-maximal effect
# Summary of the method: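 Fluorescence read-out (340 nm ex / 450 nm em) of AMC peptide cleavage, taken immediately and after 15 min at room temperature (~20% conversion). Enzyme was the unlinked NS2B–NS3 complex at 25 nM in Tris pH 8.0 buffer.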
# [3] = qHTS of pediatric cancer cell lines to identify multiple opportunities for drug repurposing: Confirmatory screen for RD cells (AID 1347124);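 note: cells exposed to compound for 48 h before viability readout; nearly all actives have a fitted effect of over 65% in size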
# Summary of the method: (§1)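 Viability after 48 h compound treatment at 37C, 500-1,000 cells/well, read as ATP luminescence with CellTiter-Glo. Primary screens used 11-point (MIPE, 0.78 nM-46 µM) or 8-point (NPC, 0.59 nM-46 µM) final concentrations; follow-up screens used 11-point dilutions.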
# [4] = qHTS of pediatric cancer cell lines to identify multiple opportunities for drug repurposing: Confirmatory screen for Rh30 cells (AID 1347126); note: nearly all actives have a fitted effect of over 55% in size
# Summary of the method: as §1
# [5] = qHTS of pediatric cancer cell lines to identify multiple opportunities for drug repurposing: Confirmatory screen for OHS-50 cells (AID 1347128);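 note: compound exposure lasted 48 h at 37 degrees C; nearly all actives have a fitted effect of over 55% in size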; note: potency is the fitted concentration of half-maximal effect
# Summary of the method: as §1
# [6] = qHTS of pediatric cancer cell lines to identify multiple opportunities for drug repurposing: Confirmatory screen for SK-N-SH cells (AID 1347129);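 note: cells exposed to compound for 48 h before viability read; nearly all actives have a fitted effect of over 60% in size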
# Summary of the method: as §1
# [7] = target: Furin (Homo sapiens) (UniProt P09958); experiment: Furin counterscreen qHTS for Zika virus inhibitors (AID 1347149); note: nearly all actives have a fitted effect of over 70% in size; note: potency is the fitted concentration of half-maximal effect
# Summary of the method: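 Counterscreen measures cleavage of 2 microM BOC-RVRR-AMC, below its ~15 microM Km, by 5 nM full-length human furin at pH 7.0 after a 15-min compound preincubation. Inhibition derives from the 15-min fluorescence increase at 37C.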
# [8] = test system: Zika virus NS2B-NS3 protease (linked construct); experiment: Confirmatory screen NINDS AMC qHTS for Zika virus inhibitors (AID 1347152); note: potency is the fitted concentration of half-maximal effect; nearly all actives have a fitted effect of over 70% in size
# Summary of the method: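 Linked NS2B-NS3 1 nM, Tris pH 8.0/0.01% Tween 20; cpd 15 min RT dark; + Nle-KRR-AMC 10 µM (Km 18.3 µM); read 0 and 15 min, 340/450 nm; %inh vs controls, 4-param Hill.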
# [9] = qHTS of pediatric cancer cell lines to identify multiple opportunities for drug repurposing: Confirmatory screen for Saos-2 cells (AID 1347127); note: nearly all actives have a fitted effect of over 60% in size
# Summary of the method: as §1
# Chain of Furin (Homo sapiens) (P09958 whole entry, looked up): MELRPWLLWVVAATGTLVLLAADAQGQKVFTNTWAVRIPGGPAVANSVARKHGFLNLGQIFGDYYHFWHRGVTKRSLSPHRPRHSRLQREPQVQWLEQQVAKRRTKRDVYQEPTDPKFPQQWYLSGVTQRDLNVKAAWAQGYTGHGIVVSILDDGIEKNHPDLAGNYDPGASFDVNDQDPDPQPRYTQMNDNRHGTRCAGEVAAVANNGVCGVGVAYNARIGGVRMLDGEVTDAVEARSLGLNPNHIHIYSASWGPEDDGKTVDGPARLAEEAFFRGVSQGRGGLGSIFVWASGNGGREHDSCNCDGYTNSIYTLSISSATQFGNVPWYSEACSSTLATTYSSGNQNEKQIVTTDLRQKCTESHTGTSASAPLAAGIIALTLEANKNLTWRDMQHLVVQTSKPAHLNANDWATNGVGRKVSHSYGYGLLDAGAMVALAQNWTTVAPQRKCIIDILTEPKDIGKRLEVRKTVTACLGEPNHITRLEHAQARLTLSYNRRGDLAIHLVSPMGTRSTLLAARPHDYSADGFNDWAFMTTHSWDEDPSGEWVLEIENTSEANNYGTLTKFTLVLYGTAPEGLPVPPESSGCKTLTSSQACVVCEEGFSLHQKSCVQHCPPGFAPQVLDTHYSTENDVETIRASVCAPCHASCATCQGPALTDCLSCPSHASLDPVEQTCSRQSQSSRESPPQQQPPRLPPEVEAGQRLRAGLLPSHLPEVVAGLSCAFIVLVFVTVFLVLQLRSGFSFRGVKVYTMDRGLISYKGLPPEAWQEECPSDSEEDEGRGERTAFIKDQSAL
# Chain of N-terminal Xaa-Pro-Lys N-methyltransferase 1 (Homo sapiens) (Q9BV86 whole entry, looked up): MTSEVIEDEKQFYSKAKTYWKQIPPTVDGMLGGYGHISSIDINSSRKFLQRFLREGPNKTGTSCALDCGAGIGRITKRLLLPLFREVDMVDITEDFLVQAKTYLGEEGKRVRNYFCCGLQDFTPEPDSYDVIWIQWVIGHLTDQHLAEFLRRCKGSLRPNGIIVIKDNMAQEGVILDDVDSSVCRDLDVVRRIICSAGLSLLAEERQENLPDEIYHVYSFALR
compound,measurement,setting,value
Cc1cnc(NC(=O)C2=C(O)c3ccccc3S(=O)(=O)N2C)s1,Potency,[1],inactive
same,Potency,[2],inactive
Clc1cccc(Cl)c1NC1=NCCN1,Potency,[2],inactive
CC(C=CC1=C(C)CCCC1(C)C)=CC=CC(C)=CC(=O)O,Potency,[3],inactive
same,Potency,[4],inactive
same,Potency,[5],inactive
same,Potency,[6],inactive
CS(=O)(=O)c1ccc(C(=O)Nc2ccc(Cl)c(-c3ccccn3)c2)c(Cl)c1,Potency,[3],inactive
same,Potency,[4],inactive
same,Potency,[5],inactive
same,Potency,[6],inactive
CN(C)c1ccc(C2Nc3ccc4ccccc4c3C3=C2C(=O)CC(C)(C)C3)cc1Br (stereo not given),Potency,[3],inactive
CCCCNc1cc(C(=O)O)cc(S(N)(=O)=O)c1Oc1ccccc1,Potency,[7],27 µM (active)
same,Potency,[2],29.9 µM (active)
same,Potency,[8],27.1 µM (active)
O=c1[nH]cnc2[nH]ncc12,Potency,[2],inactive
O=c1n(CCCN2CCN(c3cccc(Cl)c3)CC2)nc2ccccn12,Potency,[7],24.1 µM (active)
same,Potency,[2],26.7 µM (active)
same,Potency,[8],24.1 µM (active)
OC(CN1CCC(Cc2ccc(F)cc2)CC1)c1ccc(Cl)cc1 (stereo not given),Potency,[3],inactive
same,Potency,[4],inactive
same,Potency,[9],inactive
same,Potency,[2],inactive
CCOc1ccn(-c2ccc(F)cc2)c(=O)c1C(=O)Nc1ccc(Oc2ccnc(N)c2Cl)c(F)c1,Potency,[3],inactive
same,Potency,[4],inactive
same,Potency,[6],inactive
O=C(Nc1nc2ccccc2n1CCN1CCOCC1)c1cccc([N+](=O)[O-])c1,Potency,[1],inactive
same,Potency,[2],inactive
Cn1cnc([N+](=O)[O-])c1Sc1ncnc2nc[nH]c12,Potency,[3],inactive
same,Potency,[9],inactive
same,Potency,[5],4.24 µM (active)
same,Potency,[7],inactive
same,Potency,[2],inactive
CC(C)(Sc1ccc(CCN(CCCCC2CCCCC2)C(=O)NC2CCCCC2)cc1)C(=O)O,Potency,[7],inactive
same,Potency,[2],15 µM (active)
